96 molecules from PubChem BioAssay AID686979 (National Center for Advancing Translational Sciences (NCATS), 2013) can be followed below.

SMILES strings stand for the structures. Where “and” joins values, the source holds several entries; their conditions need not be identical. Identical values can stand only once. Out of some 420,000 compounds screened, about 50,000 (12%) were called active. Entries that show only a call come without a potency. Roughly 26% stayed inconclusive and do not appear here. Only a selection was taken, and actives are over-represented in it overall. A number with no mark means an inactive call. Calls come from the whole dose curve; as a rule, active = well fitted inhibition curve with a large enough effect; inconclusive = small, poorly fitted or top-dose-only effect; inactive = flat fitted curve, though single readings scatter.
Potency is the fitted concentration of half-maximal effect.

The experiment can be described thus: qHTS for Inhibitors of human tyrosyl-DNA phosphodiesterase 1 (TDP1): qHTS in cells in presence of CPT. Note: nearly all actives have a fitted effect of over 55% in size. The note with it: chicken DT40 Tdp1-/-;hTDP1 cells + 20 nM CPT, ATP luminescence, 48 h; series mostly up to 46.2 µM. The procedure, abridged: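 Chicken DT40 Tdp1-/- cells complemented with human TDP1, 400 cells/well, exposed to compounds plus 20 nM camptothecin for at least 48 h at 37 C; viability read as ATP content by CellTiter-Glo luminescence.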
For orientation: qHTS replaces the single test concentration by a dilution series.
In the case of `Cn1nnnc1SCC(=O)Nc1sccc1C(N)=O`, the Potency entry was “inactive”.

Consider `Cc1ccc(NC(=O)CCCn2c(=O)c3cccn3c3ccccc32)cc1Cl`, for which the Potency entry was “inactive”.

For `Cn1c(CCNS(=O)(=O)c2ccc(F)cc2)nnc1SCc1cccnc1`, the Potency entry is “inactive”.

With `CCC(=O)Nc1ccc(Nc2nc(Cl)nc(Nc3ccc(NC(=O)CC)cc3)n2)cc1`, the Potency entry is “inactive”.

On to `OC(COc1cccc2ccccc12)CN1CCN(c2ccccn2)CC1` (stereo unspecified), for which the Potency entry is “inactive”.

Regarding `COc1ccc(CCNC(=O)CN2CCC(n3nnc4cc(F)ccc43)CC2)cc1OC`, the Potency result was “inactive”.

For `COc1cc(/C=C2\SC(=O)NC2=O)ccc1OCc1ccc(Cl)nc1`, the Potency entry is “inactive”.

As to `OCCCNc1nccc(-c2cc(Nc3cccc(Cl)c3)ncn2)n1`, the Potency is 1.16 µM (active).

In the case of `S=c1ccc2ccccc2[nH]1`, the Potency was 13 µM (active).

As for `COc1ccc(/C=C/c2noc(-c3ccccc3O)n2)cc1OC`, the Potency entry is “inactive”.

As to `Cc1ccc(Cl)cc1N(C)C(=O)C1CCCN(c2ncnc3onc(-c4ccc(F)cc4)c23)C1` (stereo unspecified), the Potency is 7.31 µM (active).

For `CC(=O)NC1CCN(CC(=O)Nc2nccs2)CC1`, the Potency entry was “inactive”.

Turning to `COC(=O)c1ccccc1NC(=O)Cn1c(=O)n(-c2cccc(C(F)(F)F)c2)c(=O)c2c(C)c(C)sc21`, the Potency result was “inactive”.

With `CCOc1ccc(S(=O)(=O)NCCSc2ccccc2)cc1`, the Potency result was “inactive”.

Take `CCCCOc1ccc(CON(C(C)=O)C(C)=O)cc1Cl`: the Potency entry is “inactive”.

Take `Cn1sc(=O)c2cc(S(=O)(=O)NC3CC3)ccc21`: the Potency was 2.91 µM (active).

For `O=C1NCC(Nc2ccccc2)C(=O)N1` (stereo unspecified), the Potency entry is “inactive”.

In the case of `O=C(COC(=O)/C=C/c1cn(-c2ccccc2)nc1-c1cccnc1)Nc1ccc(Cl)cc1Cl`, the Potency was 9.2 µM (active).

As for `O=C(NCc1nnc(SCC(=O)N2CCCCCC2)o1)c1ccc(F)cc1`, the Potency result is “inactive”.

On to `O=C(O)c1cccc(NC(=S)N/N=C/c2c[nH]c3ccccc23)c1`, for which the Potency result was “inactive”.

For `O=C(c1cc(-c2ccc(O)cc2)on1)N1CCOCC1`, the Potency result is “inactive”.

Consider `CCc1ccc(NC(=O)CCNS(=O)(=O)c2cccs2)cc1`, for which the Potency result is “inactive”.

For the molecule `COCCNC(=O)c1snc2ccc(Cl)cc12`, the Potency entry is “inactive”.

Regarding `CSc1ncc(C(=O)NCc2ccccc2Cl)c(C(F)(F)F)n1`, the Potency entry was “inactive”.

Regarding `O=C(C1CCC1)N1CCN(c2ccccc2)CC1`, the Potency result was “inactive”.

Take `CCN(Cc1ccccc1)C(=O)Cc1ccc(OC)c(S(=O)(=O)N2CCOCC2)c1`: the Potency entry was “inactive”.

Take `COc1ccc(-c2c(C#Cc3ccccc3)c3ccccc3n2C)cc1`: the Potency entry is “inactive”.

As to `CC(C)Cn1c(=O)c2ccccc2n2c(CCC(=O)N3CCN(c4cccc(Cl)c4)CC3)nnc12`, the Potency was 10.3 µM (active).

Turning to `O=C1C(Cl)=C(Oc2ccccc2)C(=O)c2ccccc21`, the Potency was 0.326 µM (active).

Turning to `Cc1ccc(S(=O)(=O)N2CCOCC2)cc1NC(=O)c1ccncc1`, the Potency entry was “inactive”.

Consider `COC(=O)c1ccc(NC(=O)C23CC4CC(C2)CC(n2cnc(Cl)n2)(C4)C3)cc1`, for which the Potency was 20.6 µM (active).

On to `Cc1ccc(Cc2c(C)nc3nc(SCC(=O)NCCN4CCOCC4)nn3c2C)cc1`, for which the Potency result was “inactive”.

Turning to `COc1ccc(-c2cc(NC=O)c3ncc(-c4ccccc4)n3c2)cc1OC`, the Potency was 6.51 µM (active).

Regarding `CC1CCN(C(=O)/C(=C\c2ccccc2)NC(=O)c2ccccc2)CC1`, the Potency entry is “inactive”.

For the molecule `O=S(=O)(c1ccc(F)cc1)N1CC=C(c2ccccc2)CC1`, the Potency result was “inactive”.

Take `COc1cc(C=NNC(=O)c2cccnc2)ccc1OC(=O)c1ccccc1F`: the Potency result was “inactive”.

On to `COC(=O)c1cccc(NC(=O)c2cccc(N3C(=O)CCC3=O)c2)c1`, for which the Potency entry was “inactive”.

`CC(=O)c1cc2c(cc1NC(=O)Cn1nc(-c3ccc(F)cc3)ccc1=O)OCO2`: the Potency result is “inactive”.

`Cc1cc(C(=O)NNC(=S)NC(C)c2ccccc2)cs1` (stereo unspecified): the Potency was 23.1 µM (active).

As for `COc1ccccc1N(C)S(=O)(=O)c1ccc(C(=O)NC2CCCCCC2)cc1`, the Potency was 23.1 µM (active).

In the case of `COc1ccc([C@H]2CC(=O)C=C(c3ccc(C)cc3)C2)cc1`, the Potency entry is “inactive”.

With `COc1ccc(C(C)NC(=O)C2CCCC2)cc1` (stereo unspecified), the Potency result is “inactive”.

As for `C=CCc1c(C)nc2cc(-c3ccccc3)[nH]n2c1=O`, the Potency result was “inactive”.

Take `CC(=O)c1ccccc1OCc1ccc(C(=O)c2ccccc2)cc1`: the Potency was 16.4 µM (active).

Consider `CCC(=O)N1CCc2cc(S(=O)(=O)NC(C(=O)NCCc3ccc(C)cc3)C(C)C)ccc21` (stereo unspecified), for which the Potency entry was “inactive”.

In the case of `Cc1c(C(=O)Nc2cccc(Cl)c2)cn2c(nc3ccccc32)c1C#N`, the Potency is 16.4 µM (active).

In the case of `O=C1c2ccccc2C(=O)c2c1cccc2N1CCN(CCO)CC1`, the Potency entry was “inactive”.

Turning to `COc1ccc(OCC(=O)NNC(=O)c2cccc(C)c2)cc1`, the Potency result was “inactive”.

As to `CC(NC(=O)COC(=O)CCC(=O)c1ccc(Cl)cc1)c1ccccc1` (stereo unspecified), the Potency entry is “inactive”.

Regarding `CCS(=O)(=O)N1CCN(C(=O)c2cccs2)CC1`, the Potency result is “inactive”.

In the case of `CC(C)CC(=O)NC(=S)Nc1cc(C(=O)O)ccc1Cl`, the Potency result was “inactive”.

Regarding `O=C(NC(=S)N1CCc2ccccc21)c1ccco1`, the Potency entry was “inactive”.

As to `Cn1c(=O)c(=O)n(C)c2cc(S(=O)(=O)CCC(=O)N3CCCCC3)ccc21`, the Potency result is “inactive”.

As for `CC(C)CCNC(=O)c1ccc2c(Cl)c3c(nc2c1)CCC3`, the Potency result is “inactive”.

With `CCOc1ccc(-c2cc(C(=O)N/N=C/c3ccc(O)cc3)c3ccccc3n2)cc1`, the Potency is 1.84 µM (active).

`Cc1nn(Cc2ccc(F)cc2)c(C)c1NC(=O)c1noc2c1CCc1ccccc1-2`: the Potency is 25.9 µM (active) and 4.61 µM (active).

Regarding `Cn1ccnc1-c1nnn(-c2ccc(F)cc2)n1`, the Potency entry is “inactive”.

With `Cc1cc(C)cc(NC(=O)CSc2ccccc2)c1`, the Potency result was “inactive”.

Consider `O=C(CC(NCc1cccnc1)C(=O)O)Nc1ccc(O)cc1` (stereo unspecified), for which the Potency result is “inactive”.

In the case of `COc1cc(OC)cc(-c2nc3nc(C)c(CCC(=O)Nc4ccccc4)c(C)n3n2)c1`, the Potency is 14.6 µM (active).

For the molecule `COc1ccc(-c2nn3c(-c4ccc(OC)cc4)nnc3c3ccccc23)cc1`, the Potency result is “inactive”.

Consider `COc1ccc(-c2cc(=O)oc3cc(OCC(=O)N[C@@H](Cc4c[nH]c5ccccc45)C(=O)O)ccc23)cc1`, for which the Potency entry is “inactive”.

As for `Cc1ccc(C(=O)NNC2=Nc3cc([N+](=O)[O-])ccc3OC2)cc1`, the Potency result was “inactive”.

For the molecule `COc1ccc(S(=O)(=O)Nc2ccccc2C(=O)N2CCCC2)cc1C`, the Potency entry was “inactive”.

Regarding `COc1ccccc1-c1n[nH]nc1C1=CC(=O)CC(C)(C)C1`, the Potency result is “inactive”.

`Cc1cc(NS(=O)(=O)c2ccc(NC(=O)c3cccnc3)cc2)nc(C)n1`: the Potency result is “inactive”.

For the molecule `COc1ccc2[nH]c3nc(SCC(=O)NC4CC4)nnc3c2c1`, the Potency entry is “inactive”.

`CC1CC(=O)N(CC(=O)Nc2cccc(Cl)c2)c2ccccc2S1(=O)=O` (stereo unspecified): the Potency result was “inactive”.

Turning to `COC(=O)C1=C(C)NC(=O)CC1c1ccccc1OC` (stereo unspecified), the Potency result is “inactive”.

As for `COCCn1c(=O)[nH]c2cc(C(=O)NCc3cccnc3)ccc2c1=O`, the Potency result was “inactive”.

As to `OCCn1c(-c2ccccc2)csc1=Nc1ccccc1`, the Potency is 25.9 µM (active).

Turning to `CC(C)c1cc(NCc2ccccn2)n2c(nc3ccccc32)c1C#N`, the Potency is 5.8 µM (active).

`CC(C)NC(=O)NC(=O)CSc1nnc(-c2ccccc2F)n1N`: the Potency result is “inactive”.

Turning to `CCC(=O)Nc1ccc2nc(SCC(=O)N3CCc4ccccc43)sc2c1`, the Potency is 16.4 µM (active).

For the molecule `COc1ccc(-n2c(O)c(C=NCC(c3ccco3)N3CCCC3)c3ccccc3c2=O)cc1OC` (stereo unspecified), the Potency entry is “inactive”.

Regarding `CCOc1ccc(C(=O)c2cn(Cc3ccc(F)cc3)c3ccc(F)cc3c2=O)cc1`, the Potency is 18.4 µM (active).

Regarding `CCOC(=O)[C@@H]1[C@H]2COc3cc(OC)ccc3[C@@H]2N2C(=O)N(c3cccc(C)c3)C(=O)[C@@]12C`, the Potency entry was “inactive”.

Consider `Cc1cccc(C)c1NC(=S)N1CCCCCC1`, for which the Potency entry was “inactive”.

Regarding `CC(C)(O)C#Cc1ccc(CNC[C@H]2O[C@@H](n3cnc4c(=O)[nH]c(N)nc43)[C@H](O)[C@@H]2O)s1`, the Potency entry is “inactive”.

With `CNC(=O)C1CCN(S(=O)(=O)c2c(C)noc2/C=C/c2cccc(C)c2)CC1`, the Potency entry was “inactive”.

`CCN(C(=O)COC(=O)c1sccc1C)c1c(N)n(Cc2ccccc2)c(=O)[nH]c1=O`: the Potency entry was “inactive”.

On to `Cc1cccc(NC(=O)C2CC(=O)OC23CCCC3)c1` (stereo unspecified), for which the Potency result is “inactive”.

With `CCC(CO)Oc1cc(NC(=O)c2ccc(Cl)cc2)c2ncn(C(C)C)c2c1` (stereo unspecified), the Potency entry was “inactive”.

For `O=C1C2C3C=CC(C3)C2C(=O)N1c1ncc([N+](=O)[O-])s1` (stereo unspecified), the Potency result is “inactive”.

For the molecule `CCSc1nnc(NC(=O)c2cc(=O)c3cc(C)c(C)cc3o2)s1`, the Potency result is “inactive”.

`O=C(CCCCn1c(=O)c2ccccc2n(CC(=O)Nc2cccc(C(F)(F)F)c2)c1=O)NCc1ccc2c(c1)OCO2`: the Potency was 18.4 µM (active).

As for `CCN1CCN(c2nc(Nc3cccc(F)c3)nc(N)c2[N+](=O)[O-])CC1`, the Potency result was “inactive”.

Take `CCN(CC)c1ccc(NC(=O)CN2CCN(c3ccccn3)CC2)cc1`: the Potency result was “inactive”.

As for `C/C=C(\C)C(=O)OC1C(OC(=O)C2(C)OC2C)c2cc3ccc(=O)oc3cc2OC1(C)C` (stereo unspecified), the activity change, negative = growth inhibition is 14.7% [at 9.04 µM].

On to `COc1cccc(CNc2nc3nc4c(c(=O)n3[nH]2)CCC4)c1`, for which the Potency result was “inactive”.

For `CC(=O)Nc1ccc(C(=O)CSc2nnc(Cc3ccccc3)o2)cc1`, the Potency entry was “inactive”.

`O=C(NN1C(=O)C2C(C1=O)C1C=CC2C12CC2)c1ccccc1Cl` (stereo unspecified): the Potency entry was “inactive”.

With `Cc1nc(C)c(-c2csc(NCCc3ccccc3)n2)s1`, the Potency was 14.6 µM (active).

In the case of `COc1cccc2c1CCC(NC(C)=O)C2=O` (stereo unspecified), the Potency entry was “inactive”.

Regarding `Nc1nnc(SCn2nnc3ccccc3c2=O)s1`, the Potency result was “inactive”.

`COc1cccc(CNC(=O)c2ccc3c(Cl)c4c(nc3c2)CCCC4)c1`: the Potency result is “inactive”.
